From PMC11062922 (Nature Chemical Biology, 2023)
Read-outs that look alike come from different tables or passages of the source.

Experiments:
TNIK = settings: read-out: apparent Kd, n = 1
ULK3 = settings: read-out: apparent Kd, n = 1

In the case of Lestaurtinib, the potency estimated from few doses (TNIK; compound concentrations:100 nM and 1000 nM (sheet 'Lestaurtinib' of Supplementary Table 1),run:Lestaurtinib_02795_R2,Plate:MR022) was 154 nM, the potency estimated from few doses (TNIK; compound concentrations:100 nM and 1000 nM (sheet 'Lestaurtinib' of Supplementary Table 1),run:Lestaurtinib_02795_R3,Plate:MR022) was 504 nM and the potency estimated from few doses (TNIK; compound concentrations:100 nM and 1000 nM (sheet 'Lestaurtinib' of Supplementary Table 1),run:Lestaurtinib_02802_R1,Plate:MR029) was 121 nM. For the same substance, the potency estimated from few doses (TNIK; compound concentrations:100 nM and 1000 nM (sheet 'Lestaurtinib' of Supplementary Table 1),run:Lestaurtinib_02802_R2,Plate:MR029) was 141 nM, the potency estimated from few doses (TNIK; compound concentrations:100 nM and 1000 nM (sheet 'Lestaurtinib' of Supplementary Table 1),run:Lestaurtinib_02896_R1,Plate:MR030) was 444 nM and the potency estimated from few doses (TNIK; compound concentrations:100 nM and 1000 nM (sheet 'Lestaurtinib' of Supplementary Table 1),run:Lestaurtinib_02896_R2,Plate:MR030) was 356 nM. It also gave a potency estimated from few doses (TNIK; compound concentrations:100 nM and 1000 nM (sheet 'Lestaurtinib' of Supplementary Table 1),run:Lestaurtinib_02896_R3,Plate:MR030) of 484 nM, a potency estimated from few doses (TNIK; compound concentrations:100 nM and 1000 nM (sheet 'Lestaurtinib' of Supplementary Table 1),run:Lestaurtinib_03172_R2,Plate:MR031) of 157 nM and a potency estimated from few doses (TNIK; compound concentrations:100 nM and 1000 nM (sheet 'Lestaurtinib' of Supplementary Table 1),run:Lestaurtinib_03172_R3,Plate:MR031) of 561 nM. It also gave a potency estimated from few doses (TNIK; compound concentrations:100 nM and 1000 nM (sheet 'Lestaurtinib' of Supplementary Table 1),run:Lestaurtinib_03252_R1,Plate:MR032) of 143 nM, a potency estimated from few doses (TNIK; compound concentrations:100 nM and 1000 nM (sheet 'Lestaurtinib' of Supplementary Table 1),run:Lestaurtinib_03260_R1,Plate:MR033) of 428 nM and a potency estimated from few doses (TNIK; compound concentrations:100 nM and 1000 nM (sheet 'Lestaurtinib' of Supplementary Table 1),run:Lestaurtinib_03260_R2,Plate:MR033) of 808 nM. For the same substance, the potency estimated from few doses (TNIK; compound concentrations:100 nM and 1000 nM (sheet 'Lestaurtinib' of Supplementary Table 1),run:Lestaurtinib_03260_R3,Plate:MR033) was 717 nM, the potency estimated from few doses (ULK3; compound concentrations:100 nM and 1000 nM (sheet 'Lestaurtinib' of Supplementary Table 1),run:Lestaurtinib_02339_R1,Plate:MR001) was 270 nM and the potency estimated from few doses (ULK3; compound concentrations:100 nM and 1000 nM (sheet 'Lestaurtinib' of Supplementary Table 1),run:Lestaurtinib_02339_R3,Plate:MR001) was 265 nM. For the same substance, the potency estimated from few doses (ULK3; compound concentrations:100 nM and 1000 nM (sheet 'Lestaurtinib' of Supplementary Table 1),run:Lestaurtinib_02364_R1,Plate:MR002) was 301 nM, the potency estimated from few doses (ULK3; compound concentrations:100 nM and 1000 nM (sheet 'Lestaurtinib' of Supplementary Table 1),run:Lestaurtinib_02364_R2,Plate:MR002) was 295 nM and the potency estimated from few doses (ULK3; compound concentrations:100 nM and 1000 nM (sheet 'Lestaurtinib' of Supplementary Table 1),run:Lestaurtinib_02367_R1,Plate:MR003) was 146 nM. For the same substance, the potency estimated from few doses (ULK3; compound concentrations:100 nM and 1000 nM (sheet 'Lestaurtinib' of Supplementary Table 1),run:Lestaurtinib_02367_R2,Plate:MR003) was 218 nM, the potency estimated from few doses (ULK3; compound concentrations:100 nM and 1000 nM (sheet 'Lestaurtinib' of Supplementary Table 1),run:Lestaurtinib_02367_R3,Plate:MR003) was 228 nM and the potency estimated from few doses (ULK3; compound concentrations:100 nM and 1000 nM (sheet 'Lestaurtinib' of Supplementary Table 1),run:Lestaurtinib_02381_R1,Plate:MR004) was 154 nM. The potency estimated from few doses (ULK3; compound concentrations:100 nM and 1000 nM (sheet 'Lestaurtinib' of Supplementary Table 1),run:Lestaurtinib_02407_R1,Plate:MR005) was 137 nM, the potency estimated from few doses (ULK3; compound concentrations:100 nM and 1000 nM (sheet 'Lestaurtinib' of Supplementary Table 1),run:Lestaurtinib_02422_R1,Plate:MR006) was 113 nM and the potency estimated from few doses (ULK3; compound concentrations:100 nM and 1000 nM (sheet 'Lestaurtinib' of Supplementary Table 1),run:Lestaurtinib_02422_R2,Plate:MR006) was 60.5 nM. The potency estimated from few doses (ULK3; compound concentrations:100 nM and 1000 nM (sheet 'Lestaurtinib' of Supplementary Table 1),run:Lestaurtinib_02422_R3,Plate:MR006) was 134 nM, the potency estimated from few doses (ULK3; compound concentrations:100 nM and 1000 nM (sheet 'Lestaurtinib' of Supplementary Table 1),run:Lestaurtinib_02437_R1,Plate:MR007) was 239 nM and the potency estimated from few doses (ULK3; compound concentrations:100 nM and 1000 nM (sheet 'Lestaurtinib' of Supplementary Table 1),run:Lestaurtinib_02437_R2,Plate:MR007) was 253 nM. It also gave a potency estimated from few doses (ULK3; compound concentrations:100 nM and 1000 nM (sheet 'Lestaurtinib' of Supplementary Table 1),run:Lestaurtinib_02437_R3,Plate:MR007) of 22.5 nM, a potency estimated from few doses (ULK3; compound concentrations:100 nM and 1000 nM (sheet 'Lestaurtinib' of Supplementary Table 1),run:Lestaurtinib_02438_R2,Plate:MR008) of 236 nM and a potency estimated from few doses (ULK3; compound concentrations:100 nM and 1000 nM (sheet 'Lestaurtinib' of Supplementary Table 1),run:Lestaurtinib_02438_R3,Plate:MR008) of 286 nM. For the same substance, the potency estimated from few doses (ULK3; compound concentrations:100 nM and 1000 nM (sheet 'Lestaurtinib' of Supplementary Table 1),run:Lestaurtinib_02443_R1,Plate:MR009) was 231 nM, the potency estimated from few doses (ULK3; compound concentrations:100 nM and 1000 nM (sheet 'Lestaurtinib' of Supplementary Table 1),run:Lestaurtinib_02443_R2,Plate:MR009) was 239 nM and the potency estimated from few doses (ULK3; compound concentrations:100 nM and 1000 nM (sheet 'Lestaurtinib' of Supplementary Table 1),run:Lestaurtinib_02443_R3,Plate:MR009) was 196 nM. It also gave a potency estimated from few doses (ULK3; compound concentrations:100 nM and 1000 nM (sheet 'Lestaurtinib' of Supplementary Table 1),run:Lestaurtinib_02473_R1,Plate:MR010) of 232 nM, a potency estimated from few doses (ULK3; compound concentrations:100 nM and 1000 nM (sheet 'Lestaurtinib' of Supplementary Table 1),run:Lestaurtinib_02473_R2,Plate:MR010) of 253 nM and a potency estimated from few doses (ULK3; compound concentrations:100 nM and 1000 nM (sheet 'Lestaurtinib' of Supplementary Table 1),run:Lestaurtinib_02482_R1,Plate:MR011) of 240 nM.
